# Screening data from PubChem BioAssay.
# The list is not random: actives were taken first. Their share in the collection is about 7.9%.
# LASV entry inh: qHTS for Inhibitors of binding or entry into cells for Lassa Virus; Lassa virus pseudotype entry inhibition, cell reporter; Potency, µM (doses to about 37.9 µM), for the others: at the highest dose activity change, negative = inhibition, hits mostly inhibitors; 300,000 compounds, 1.2% hits; calls by dose curve; tested in HEK293 cells; further: potency means the concentration at half of the fitted maximal effect; nearly all actives have a fitted effect of over 50% in size
# HCMV antiviral: qHTS Assay for inhibitors of the human cytomegalovirus (HCMV). HFF cells, HCMV-luciferase reporter, 72 h; stronger effect = lower value. activity change, negative = inhibition, % at 57.5 µM. 410,000 compounds, 4.5% hits. AID 1259415, 2018; in the data active means activity change below about -60%; inconclusive means no clear call, values can overlap the other calls; inactive means above about -39%
#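 Steps: HFFs plated, 16 h 37C; compounds added; HCMV-luciferase added to MOI 1 PFU/cell; 72 h 37C; OneGlo reagent, 5 min room temperature; luminescence read, normalized to controls.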
# HCV inh: qHTS Assay for Inhibitors of Hepatitis C Virus (HCV); Huh7.5.1 HCVcc-Cre infection, luciferase reporter, 44 h; 340,000 compounds, 3.4% hits; Potency, µM (top dose mostly 41.8 µM), for the others: top-dose activity change, negative = inhibition, usual class: inhibitors; active means well fitted inhibition curve with a large enough effect; inconclusive means small, poorly fitted or top-dose-only effect, or another doubt; inactive means no such curve, though single readings can be large or run the other way; further: potency means the concentration at half of the fitted maximal effect
#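 1,000 cells/well; 4 h culture; + compound; + HCVcc-Cre (~0.5 moi); 44 h; luciferase substrate, RT 15 min; read 15 sec.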
# FMDV antiviral: High Throughput Screening for Foot and Mouth Disease Virus Antivirals; FMDV antiviral cell-based qHTS; Potency, µM (titrated, usually from 57.9 µM), for inactives: at the top dose activity change, negative = inhibition, actives largely listed as inhibitors; 410,000 compounds, 1.2% hits; calls by dose curve; tested in HEK293T cells; further: read-out not given here; potency means the concentration at half of the fitted maximal effect; nearly all actives have a fitted effect of over 45% in size
# MARV entry inh: qHTS for inhibitors of binding or entry into cells for Marburg Virus; Marburg virus pseudotyped entry inhibition, cell reporter; Potency, µM (series often up to 37.8 µM), for the others: at the highest dose activity change, negative = inhibition, hits mostly inhibitors; 300,000 compounds, 1.8% hits; AID 540276, 2011; calls by dose curve; tested in HEK293 cells; further: potency means the concentration at half of the fitted maximal effect
# * marks the source's active call; other numbers are inactive results; ? = inconclusive; . = not tested or not shown; ! = not confirmed by another sample; [ ] = another dose, or the depositor's remark. On the % scale 0 is the no-effect control and ±100 the full control effect.
SMILES,LASV entry inh,HCMV antiviral,HCV inh,FMDV antiviral,MARV entry inh
Cc1sc(NC(=O)c2ccccc2)c(C(c2ccccn2)N2CCN(CCO)CC2)c1C (stereo not given),-11%,-62*,?,-29%,?
CC(=O)c1ccc2c(c1)N(Cc1ccccc1Cl)C(=O)C(C)S2 (stereo not given),.,-98*,.,-1%,.
Nc1c(C(=O)NCc2ccccc2)c2nc3ccccc3nc2n1-c1ccc2c(c1)OCO2,?,-77*,-13%,.,?
CCOCCCN1CC(=O)N2[C@@H](Cc3c([nH]c4ccccc34)C2(C)C)C1=O,?,4,7%,0%,-19%
COc1cc(C2C3=C(Nc4ncnn42)c2ccccc2CC3)cc(OC)c1OC (stereo not given),?,-89*,?,8%,0.73µM*!
O=C(Nc1cccc([N+](=O)[O-])c1)c1ccncc1,15%,23,22%,-1%,4%
COc1ccc(-c2csc(C(C)(NC(C)=O)c3ccccc3)n2)cn1 (stereo not given),.,-15,.,-10%,.
CCN(CC)c1ncnc2c1[nH]c1ccccc12,-8%,?,11µM*,?,?
C[C@H]1CC[C@H]2C(=O)N(Cc3ccc(Cl)cc3)C[C@H](O)CN2[C@H]1c1ccc(Br)cc1,.,.,.,.,-2%[14.2 µM]
COc1cc(-c2ccc(C)cc2)cc2c1OCCN(C(=O)CCn1ccc(C)n1)C2,.,.,.,-16%,.
CCC(C)NCCOCCOc1ccc(Cl)c(C)c1C (stereo not given),?,-83*,10µM*,?,?
COc1cc(NC(=O)c2ccccc2F)ccc1NC(=O)c1cc2ccccc2o1,?,-34,?,?,?
O=C1CC(c2ccccc2)Cc2[nH]c(=O)c(-c3nc(-c4ccc(Cl)cc4)cs3)cc21 (stereo not given),-8%[46.1 µM],27,.,-10%,?
COc1ccccc1-c1cnn(C(C)(C)C(=O)NCc2ccccc2Br)c1,.,11,.,.,.
NC(=S)N/N=C1\CC(n2nnnc2-c2ccccc2)C2COC1O2 (stereo not given),.,-68*,15%,11%,.
Cc1sc[n+](CC(=O)c2ccc(Br)cc2)c1C,.,0,-2%,-23%,.
CC[N+]12CCC(CC1)C(=C(c1ccccc1)c1ccccc1)C2,16%,-61*,3%,-24%,-7%
O=C(CC1Sc2ccccc2NC1=O)NCc1ccc(Cl)cc1 (stereo not given),.,-11,13%,-2%,1%[46.1 µM]
COc1ccccc1Nc1ncnc2c1c(C)c(C)n2CCCN(C)C,.,120,4µM*,-13%,.
COc1ccc(OC)c(NC(=O)CS(=O)(=O)Cc2ccccc2)c1,-3%[46.1 µM],-38,-6%,-7%,-11%[46.1 µM]
COc1cccc(OC)c1CN1CCCC(C(=O)c2ccccc2SC)C1 (stereo not given),?,?,?,-14%,6.3µM*
COc1ccc(OC)c(S(=O)(=O)NC2CCSc3ccccc32)c1 (stereo not given),20%,13,-16%,0%,2%
CC1=Nc2cc(C(=O)NC3CCCCC3)ccc2Sc2ccc(Cl)cc21,4µM*,-87*,.,-20%,.
O=C(Nc1ccc(Cl)cn1)c1ccccc1[N+](=O)[O-],-24%,46,-27%,25%,-30%[46.1 µM]
COc1cc2c(c(O)c1OC)-c1c(cc(OC)c(OC)c1OC)C[C@@H](C)[C@@H](C)C2,.,-60*,-17%,-26%,.
SMILES,LASV entry inh,HCMV antiviral,HCV inh,FMDV antiviral,MARV entry inh
C[C@@H](CSc1ccccc1)CN1CC[C@H](NC(=O)OCc2ccccc2)CCC1=O,.,-78*,11µM*,-26%,.
CCN(CC)CCCN(Cc1cc2ccc(C)c(C)c2[nH]c1=O)C(=O)NC1CCCCC1,-3%,58,5.6µM*,8%,?
Fc1ccc(-c2cc(C(F)(F)F)nc(NCC3CCCO3)n2)cc1 (stereo not given),-7%,-2,10µM*,?,5%
Cc1c(N2C(=O)/C(=C\c3ccc(N(C)C)cc3)N(C)C2=S)c(=O)n(-c2ccccc2)n1C,-1%,-65*,-7%,-19%,-25%
CCCNC(=O)c1c(N)n(Cc2ccc3c(c2)OCO3)c2nc3ccccc3nc12,-5%,.,6%,16%,-7%
COc1ccc(OCCOc2ccc(N(C)S(=O)(=O)c3ccccc3)cc2)cc1,.,-4,11µM*,?,.
C[C@@H]1C[C@H]2[C@@H]3CCC4=CC(=O)C=C[C@]4(C)[C@@]3(Cl)[C@@H](O)C[C@]2(C)[C@@]1(OC(=O)c1ccco1)C(=O)CCl,.,-73*,-22%,?,.
O=C(NCCCn1ccnc1)c1nn2c(C(F)(F)F)cc(-c3ccccc3)nc2c1Cl,3%,-21,10µM*,-18%,?
C[C@@H]1C=CCCO[C@]12C(=O)Nc1ccc(O)cc12,.,.,.,.,10%[14.2 µM]
CC(C)CCNC(=O)c1c(N)n(Cc2ccc3c(c2)OCO3)c2nc3ccccc3nc12,-21%,-34,2%,-14%,?
Cn1nc(C(C)(C)C)c([N+](=O)[O-])c1C(=O)Nc1ccccc1,?,-24,13%,0%,6%
Cc1ccc(NC(=O)C2CCCN2S(=O)(=O)c2ccc3nc(-c4ccccc4)[nH]c3c2)cc1F (stereo not given),?,-84*,.,?,.
CCOCCc1nn2c(=O)cc(COC(=O)c3ccco3)nc2s1,20%[46.1 µM],-1,.,-2%,.
CC(=O)Nc1ccc(NC(=O)c2c(C)nn(Cc3ccccc3)c2Cl)cc1,-3%[46.1 µM],-19,5%,15%,?
CCOC(=O)C(CN1CCCC1)c1ccccc1 (stereo not given),.,-24,16%,-15%,.
COc1c(C)cc(C(=O)C2CCCN(C(=O)c3ccc4[nH]ccc4c3)C2)cc1C (stereo not given),4.5µM*,?,-8%,-16%,-9%[46.1 µM]
CCNC(=O)C1(C)CCN(C(=O)c2ccccc2C(F)(F)F)C1 (stereo not given),.,16,.,-2%,.
O=C(NC1CCCc2ccccc21)c1ccccc1 (stereo not given),?,?,14%,1%,6%
COc1ccc(OCC(=O)N2c3ccc(C)cc3C3CN(C)CCC32)cc1 (stereo not given),-3%,4,2%,8%,0%[46.1 µM]
O=C(c1ccccc1)C(CN1CCCC1)c1ccccc1 (stereo not given),7.9µM*,-103*,?,3.5µM*,7.1µM*
Cc1nc2nc(SCC(=O)NCCCN3CCCCCC3)nn2c(C)c1Cc1ccccc1,?,-65*,-25%,-11%,?
CC(C)CC(N)c1csc(NC(=O)c2cc(C(C)(C)C)nn2Cc2ccccc2)n1 (stereo not given),.,-96*,.,?,.
Cc1cc2cc(CCNC(=O)c3cccs3)c(=O)[nH]c2cc1C,?,-99*,-20%,5%,-6%
Cn1c(=O)c(-c2ccc(F)cc2)nc2cnc(OCc3ccccc3)nc21,.,.,.,-3%,.
CC(C)CNC(=O)c1c(N)n(Cc2ccc3c(c2)OCO3)c2nc3ccccc3nc12,-4%,-80*,15%,-17%,?
CCCNC(=O)OCCC12CC3CC(CC(C3)C1)C2,?,22,11%,32%,?
Cc1nc(NCCc2ccc(S(N)(=O)=O)cc2)c2c(C)c(C)sc2n1,?,-88*,1µM*,22µM*,?
O=[N+]([O-])c1cnc(Nc2ccc(Cl)cn2)c([N+](=O)[O-])c1,-14%[46.1 µM],3,11µM*,-26%,?
